The nature of assay [1]: Nuclear factor erythroid 2-related factor 2/antioxidant responsive element (Nrf2/ARE) small molecule agonists: qHTS cell viability counter screen in human keratinocytes (AID 1919968; active means well fitted curve in the direction sought with a large enough effect in the repeat runs; an effect the other way counts as inactive or inconclusive; further: nearly all actives have a fitted effect of over 55% in size; further: potency means the concentration at half of the fitted maximal effect). In short, it runs like this:
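In human HaCaT keratinocytes stably expressing an ARE-driven luciferase, compound exposure lasted 23 h at 37 C under 5% CO2. Viable cells are quantified with a protease-based fluorogenic reagent (CellTiter-Fluor) read 1 h after addition.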
On the technique in general: Quantitative high-throughput screening tests each substance at several concentrations.

Assay [2] can be described thus: Nuclear factor erythroid 2-related factor 2/antioxidant responsive element (Nrf2/ARE) small molecule agonists: luciferase reporter gene qHTS assay in human keratinocytes (AID 1919969). Further: nearly all actives have a fitted effect of over 35% in size. Further: potency means the concentration at half of the fitted maximal effect. In general terms: A reporter such as luciferase makes a cellular process visible.
For assay [3], the target named is Gonadotropin-releasing hormone receptor (Homo sapiens) (UniProt P30968). Description: Human gonadotropin-releasing hormone receptor (GnRHR) small molecule agonists, calcium flux assay in GnRHR-HEK293 cells (AID 1920063). Further: nearly all actives have a fitted effect of over 35% in size. Further: potency means the concentration at half of the fitted maximal effect. The procedure, abridged:
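Intracellular calcium rise is the read-out: engineered human GnRHR HEK293 cells, dye-loaded, are exposed to DMSO-dissolved compounds and fluorescence at Ex/Em 480/540 is tracked for 3 min.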
Background: A change in cytosolic calcium serves as a functional read-out for many receptors and channels.

Assay [4] concerns the target KiSS-1 receptor (Homo sapiens) (UniProt Q969F8). Description: Human kisspeptin (KISS1R) small molecule agonists, calcium flux assay in KISS1R-HEK293 cells (AID 1920064; active means well fitted curve in the direction sought with a large enough effect in the repeat runs; an effect the other way counts as inactive or inconclusive; further: potency means the concentration at half of the fitted maximal effect). The procedure, abridged: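 Concentration-response testing used 15 concentrations in triplicate on human KISS1R-expressing HEK293 cells. Calcium-dependent fluorescence (Ex/Em 480/540) was followed kinetically for 3 min after compound transfer.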

Assay [5] can be described thus: G protein-coupled receptor (GPCR) small molecule agonists, calcium flux assay: HEK293 wild type cell line counter screen (AID 1920065). Further: potency means the concentration at half of the fitted maximal effect. The procedure, abridged:
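Fluorescence intensity signals activation. After overnight (18 h) culture and a 1 h calcium dye load at 37 C, compounds are added by pin tool and the plate read at 480/540 nm for 3 min in 1 s steps.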

Assay [6] is described as follows: p53 small molecule agonists, cell-based qHTS assay with rat liver microsomes: qHTS cell viability counter screen (AID 1963580). Further: nearly all actives have a fitted effect of over 45% in size. In short, it runs like this:
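Cytotoxicity counter screen: intracellular ATP read by CellTiter-Glo luminescence in the p53 reporter wells. HCT-116 p53RE-bla cells were treated for 16 h at 37 C alongside rat liver microsomes and NADPH, each 0.5 mg/mL final.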

A short description of assay [7]: p53 small molecule agonists, cell-based qHTS assay: qHTS cell viability counter screen (AID 1963581). Further: nearly all actives have a fitted effect of over 45% in size. Further: potency means the concentration at half of the fitted maximal effect. The procedure, abridged:
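Luminescence from CellTiter-Glo, reflecting ATP content, serves as the cytotoxicity measure; it is taken after the 2 h reporter substrate step in HCT-116 p53RE-bla cells dosed for 16 h at 37 C.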

In assay [8] the target is 5-hydroxytryptamine receptor 2A (Homo sapiens) (UniProt P28223). Put plainly: 5-hydroxytryptamine receptor 2A (HTR2A) small molecule antagonists, cell-based qHTS assay (AID 1963586). Further: nearly all actives have a fitted effect of over 45% in size. The procedure, abridged:
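CHO cells stably expressing human HTR2A were plated for 18 h at 37 C, then loaded with calcium dye for 1 h. Compounds were preincubated 5 min at room temperature before DOI (4 nM solution) was added. Kinetic fluorescence was read for 3 min.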

Assay [9] has the same target. Description: 5-hydroxytryptamine receptor 2A (HTR2A) small molecule agonists, cell-based qHTS assay (AID 1963587). Further: nearly all actives have a fitted effect of over 30% in size. Further: potency means the concentration at half of the fitted maximal effect. The procedure, abridged: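 Kinetic calcium-flux fluorescence (2 min, 1 sec intervals) after compound addition in agonist mode. HTR2A-CHO cells were cultured 18 h, then dye-loaded 1 h at 37 C.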
The target in assay [10] is Muscarinic acetylcholine receptor M1 (Homo sapiens) (UniProt P11229). Description: Cholinergic receptor muscarinic 1 (CHRM1) small molecule antagonists, cell-based qHTS assay (AID 1963588). Further: nearly all actives have a fitted effect of over 40% in size. Further: potency means the concentration at half of the fitted maximal effect. The procedure, abridged:
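Compounds were tested at 15 concentrations in three independent runs. Dye-loaded CHRM1-CHO cells were exposed 5 min at room temperature before stimulation by acetylcholine added at 50nM. Intracellular calcium was read kinetically on FDSS for 3 min.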

Assay [11] has the same target. Description: Cholinergic receptor muscarinic 1 (CHRM1) small molecule agonists, cell-based qHTS assay (AID 1963589). Further: nearly all actives have a fitted effect of over 35% in size. Further: potency means the concentration at half of the fitted maximal effect. In short, it runs like this: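 Fluorescent calcium dye reports M1 activation in stably transfected CHO cells. Compounds, 15 concentrations, added after 1 h dye loading at 37 C; kinetic reading at 1 sec intervals.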
For assay [12], the target named is Beta-2 adrenergic receptor (Homo sapiens) (UniProt P07550). Put plainly: Adrenergic beta2 receptor (ADRB2) small molecule antagonists, cell-based qHTS assay (AID 1963592). Further: nearly all actives have a fitted effect of over 50% in size. Further: potency means the concentration at half of the fitted maximal effect. The procedure, abridged: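 Assay format: CHO-ADRB2 cells, 18-20hr seeding at 37C/5% CO2, then compound plus 1nM isoproterenol agonist mix for 0.5hr RT. Homogeneous time-resolved fluorescence cAMP detection after 1hr, expressed as 665/615 nm ratio.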

The target of assay [13] is D(2) dopamine receptor (Homo sapiens) (UniProt P14416). Put plainly: Dopamine D2 receptor (DRD2) small molecule agonists, cell-based qHTS assay (AID 1963594). Further: nearly all actives have a fitted effect of over 35% in size. Further: potency means the concentration at half of the fitted maximal effect. The procedure, abridged: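 cAMP accumulation in DRD2-HEK293 cells measured by HTRF after 1 h detection; compounds added 10 min before NKH477 (200nM […]) forskolin-analogue stimulation, 30 min at room temperature, with Ro20-1724 present at 0.1 mM final.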

A short description of assay [14]: cAMP Responsive Elements (CRE) small molecule antagonists, cell-based qHTS assay (AID 1963591; active means well fitted inhibition curve with a large enough effect in the signal ratio in the repeat runs, not every such curve was filed as active; the % refers to the signal ratio). The procedure, abridged:
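Stimulation used NKH477 at a final 0.25 uM for 3 h in compound-treated CRE-bla HEK293T cells, seeded 18 h beforehand. Reporter activity was measured with LiveBLAzer B/G FRET substrate after 2 h at room temperature.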

The target in assay [15] is D(2) dopamine receptor (Homo sapiens) (UniProt P14416). Description: Dopamine D2 receptor (DRD2) small molecule antagonists, cell-based qHTS assay (AID 1963595; active means well fitted inhibition curve with a large enough effect in the signal ratio in the repeat runs, with a control signal flat; the % refers to the signal ratio). In short, it runs like this: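 Cells were plated and grown for 24 h at 37 °C. Ro20-1724 (0.1 mM final) went in first, then compound for 10 min. NKH477 (200 nM) with quinpirole (12 nM) followed for 30 min at RT, then HTRF detection reagents for 1 h.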

Assay [16] is described as follows: p53 small molecule agonists, cell-based qHTS assay with human liver microsomes: qHTS cell viability counter screen (AID 1963579). Further: nearly all actives have a fitted effect of over 45% in size. Further: potency means the concentration at half of the fitted maximal effect. In short, it runs like this:
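p53RE-bla cells (4,000/well) were pre-incubated 5 h at 37 C, then given compounds in DMSO plus human liver microsomes (0.5 mg/mL final) and NADPH (0.5 mg/mL final) for 16 h at 37 C. Viability was read by CellTiter-Glo luminescence.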

The nature of assay [17]: cAMP Responsive Elements (CRE) small molecule agonists, cell-based qHTS assay (AID 1963590). In short, it runs like this: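 Compound exposure lasted 3 h at 37 C/5% CO2 in CRE-bla HEK 293T cells grown in assay medium with 10% dialyzed FBS and 25 mM HEPES. Reporter signal came from LiveBLAzer B/G FRET substrate, 2 h, room temperature.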
Assay [18] deals with Beta-2 adrenergic receptor (Homo sapiens) (UniProt P07550). Description: Adrenergic beta2 receptor (ADRB2) small molecule agonists, cell-based qHTS assay (AID 1963593).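 Further: CHO cells stably overexpressing human ADRB2.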 In short, it runs like this:
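CHO cells stably over-expressing ADRB2 were plated overnight at 37C, then dosed with compounds plus a stimulation mix containing 100uM IBMX and 25uM Ro-20-1724 for 0.5hr at room temperature. cAMP was measured by HTRF competition, 1hr.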

“And” between values parts separate entries of the source, which are not always exact repeats. Identical values can stand only once. Records with an inconclusive call do not appear. The source holds several records for some structures; these can differ, active in one and inactive in another. The source made the active and inactive calls. Unless noted, the call rests on the fitted dose curve.

Sequence of KiSS-1 receptor (Homo sapiens) (Q969F8 whole entry, looked up): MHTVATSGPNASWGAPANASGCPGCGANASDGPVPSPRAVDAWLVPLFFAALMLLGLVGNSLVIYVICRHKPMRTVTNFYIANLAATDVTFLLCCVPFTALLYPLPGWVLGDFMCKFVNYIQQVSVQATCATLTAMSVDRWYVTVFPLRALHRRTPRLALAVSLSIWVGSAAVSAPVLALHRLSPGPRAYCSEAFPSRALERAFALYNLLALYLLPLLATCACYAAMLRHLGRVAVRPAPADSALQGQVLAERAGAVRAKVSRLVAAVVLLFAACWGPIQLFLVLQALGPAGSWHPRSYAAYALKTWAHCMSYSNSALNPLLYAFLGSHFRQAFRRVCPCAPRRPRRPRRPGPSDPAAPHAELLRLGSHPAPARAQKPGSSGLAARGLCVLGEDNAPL
Sequence of Gonadotropin-releasing hormone receptor (Homo sapiens) (P30968 whole entry, looked up): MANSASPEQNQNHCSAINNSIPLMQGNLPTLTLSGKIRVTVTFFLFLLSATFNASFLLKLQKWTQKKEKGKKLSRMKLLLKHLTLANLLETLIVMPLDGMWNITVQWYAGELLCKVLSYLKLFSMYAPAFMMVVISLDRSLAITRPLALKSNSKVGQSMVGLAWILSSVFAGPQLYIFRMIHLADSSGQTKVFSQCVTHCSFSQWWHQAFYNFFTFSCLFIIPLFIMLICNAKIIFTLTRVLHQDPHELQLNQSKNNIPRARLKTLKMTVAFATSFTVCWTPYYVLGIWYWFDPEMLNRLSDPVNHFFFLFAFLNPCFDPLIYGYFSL
Sequence of D(2) dopamine receptor (Homo sapiens) (P14416 whole entry, looked up): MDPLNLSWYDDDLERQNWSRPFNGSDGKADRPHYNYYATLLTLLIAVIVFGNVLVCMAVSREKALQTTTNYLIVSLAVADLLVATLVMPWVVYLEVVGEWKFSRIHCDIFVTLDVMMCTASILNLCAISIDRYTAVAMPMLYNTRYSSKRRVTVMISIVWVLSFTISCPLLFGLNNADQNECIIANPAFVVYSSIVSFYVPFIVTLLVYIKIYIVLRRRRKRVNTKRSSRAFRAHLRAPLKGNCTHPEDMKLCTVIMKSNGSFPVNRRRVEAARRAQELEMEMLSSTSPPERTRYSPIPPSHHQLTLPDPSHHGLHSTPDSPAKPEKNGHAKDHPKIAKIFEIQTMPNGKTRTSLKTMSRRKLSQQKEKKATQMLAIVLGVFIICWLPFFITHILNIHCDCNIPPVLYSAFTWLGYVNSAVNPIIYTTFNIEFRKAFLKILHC
Sequence of Beta-2 adrenergic receptor (Homo sapiens) (P07550 whole entry, looked up): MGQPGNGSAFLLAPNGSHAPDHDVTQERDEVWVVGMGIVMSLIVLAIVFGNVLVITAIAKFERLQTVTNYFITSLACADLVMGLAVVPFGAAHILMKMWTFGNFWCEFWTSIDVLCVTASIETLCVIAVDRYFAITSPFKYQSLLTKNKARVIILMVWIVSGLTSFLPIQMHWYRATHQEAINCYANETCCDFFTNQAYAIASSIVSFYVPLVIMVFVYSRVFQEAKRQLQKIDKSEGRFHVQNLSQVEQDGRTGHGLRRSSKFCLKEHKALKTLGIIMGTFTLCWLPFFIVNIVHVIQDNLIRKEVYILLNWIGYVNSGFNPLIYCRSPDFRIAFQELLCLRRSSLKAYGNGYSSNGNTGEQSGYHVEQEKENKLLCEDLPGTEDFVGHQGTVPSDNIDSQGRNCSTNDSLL
Sequence of Muscarinic acetylcholine receptor M1 (Homo sapiens) (P11229 whole entry, looked up): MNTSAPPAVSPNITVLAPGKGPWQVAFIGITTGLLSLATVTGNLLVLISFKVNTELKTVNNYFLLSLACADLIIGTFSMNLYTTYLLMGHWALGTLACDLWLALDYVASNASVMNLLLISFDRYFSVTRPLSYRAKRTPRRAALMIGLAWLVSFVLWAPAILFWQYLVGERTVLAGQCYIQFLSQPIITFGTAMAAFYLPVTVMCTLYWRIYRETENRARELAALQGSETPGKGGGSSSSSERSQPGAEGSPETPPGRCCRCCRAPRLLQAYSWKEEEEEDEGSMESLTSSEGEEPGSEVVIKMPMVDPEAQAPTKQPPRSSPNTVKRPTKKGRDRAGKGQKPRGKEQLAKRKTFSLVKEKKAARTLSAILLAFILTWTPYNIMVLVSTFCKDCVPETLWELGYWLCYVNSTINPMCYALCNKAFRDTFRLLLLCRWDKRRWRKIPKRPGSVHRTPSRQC
Sequence of 5-hydroxytryptamine receptor 2A (Homo sapiens) (P28223 whole entry, looked up): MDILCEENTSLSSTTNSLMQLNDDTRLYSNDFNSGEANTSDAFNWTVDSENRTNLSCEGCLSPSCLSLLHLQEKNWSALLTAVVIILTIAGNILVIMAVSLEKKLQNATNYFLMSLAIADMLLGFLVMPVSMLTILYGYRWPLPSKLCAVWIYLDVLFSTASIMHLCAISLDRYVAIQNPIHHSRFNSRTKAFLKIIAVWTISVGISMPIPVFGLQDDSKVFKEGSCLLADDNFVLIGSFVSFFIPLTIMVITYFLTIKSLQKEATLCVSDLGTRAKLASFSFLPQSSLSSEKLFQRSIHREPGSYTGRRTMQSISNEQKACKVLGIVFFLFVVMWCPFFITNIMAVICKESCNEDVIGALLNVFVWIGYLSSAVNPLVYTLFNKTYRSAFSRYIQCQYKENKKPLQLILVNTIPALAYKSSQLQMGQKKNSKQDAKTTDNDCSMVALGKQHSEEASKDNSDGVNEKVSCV

`O=C1OC2(c3ccccc31)c1cc(Br)c(O)c(Br)c1Oc1c2cc(Br)c(O)c1Br`: the Potency result in assay [1], in assay [2], in assay [6], in assay [7], in assay [8] and in assay [10] was “inactive” each time. In addition, the Potency in assay [3] was 31.4 µM (active) and 14.2 µM (active) and 15.1 µM (active); in assay [4], 39.5 µM (active) and 44.9 µM (active) and 23.9 µM (active); in [5] it was 35.2 µM (active) and 35.7 µM (active) and 16.9 µM (active); in assay [9] it was 22.2 µM (active) and 1.59 µM (active) and 19 µM (active); in assay [11] it was 19.8 µM (active) and 22.5 µM (active) and 21.3 µM (active); in assay [12] it was 62 µM (active) and 62.8 µM (active) and 21.1 µM (active). Also, the Potency in [13] was 62 µM (active) and 60.5 µM (active) and 29.8 µM (active).

As for `Oc1ccc2cc(SSc3ccc4cc(O)ccc4c3)ccc2c1`, the Potency entry in [1], in [3], in [4], in [5], in assay [6] and in assay [7] was “inactive” each time. Further, the Potency entry in assay [9], in assay [11], in assay [14], in assay [13] and in [15] was “inactive” each time. Besides, the Potency in assay [2] is 68.7 µM (active) and 68.6 µM (active).

Regarding `OCCNCCO`, the Potency result in [1], in assay [2], in assay [3], in assay [4], in assay [5] and in assay [16] was “inactive” each time. In addition, the Potency result in [6], in assay [7], in assay [9], in assay [10], in assay [11] and in assay [17] was “inactive” throughout. In addition, the Potency entry in assay [14], in assay [13] and in assay [15] was “inactive” each time.

On to `O=C1CCCCC1`, for which the Potency result in assay [1], in assay [2], in [3], in assay [4], in assay [5] and in assay [16] was “inactive” each time. The Potency entry in assay [8], in [10], in assay [11], in assay [17], in assay [14] and in assay [12] was “inactive” each time. Besides, the Potency entry in assay [18], in assay [13] and in [15] was “inactive” each time.

Take `C=C(c1ccc(C(=O)O)cc1)c1cc2c(cc1C)C(C)(C)CCC2(C)C`: the Potency in assay [1] was 27.3 µM (active) and 23.7 µM (active); in [16], 20.4 µM (active) and inactive; in [7], “inactive and 12.6 µM (active)”. Besides, the Potency result in [2], in assay [3], in assay [4], in assay [5], in assay [11] and in assay [14] was “inactive” each time. The Potency entry in assay [12], in assay [18], in assay [13] and in assay [15] was “inactive” in each case.

`CC(=O)OCc1ccco1`: the Potency entry in assay [1], in assay [2], in [3], in assay [4], in assay [5] and in assay [16] was “inactive” throughout. Moreover, the Potency entry in assay [7], in assay [8], in assay [9], in [10], in [11] and in assay [17] was “inactive” in each case. Further, the Potency result in [14], in [12], in assay [13] and in assay [15] was “inactive” in each case.

As to `O=Cc1ccccc1C=O`, the Potency in assay [1] is 61.1 µM (active) and inactive; in [2], 24.3 µM (active) and inactive; in [10], 42.1 µM (active) and inactive. In addition, the Potency result in assay [3], in [4], in [5], in assay [6], in assay [7] and in assay [8] was “inactive” each time. Further, the Potency entry in [9], in assay [11], in assay [13] and in assay [15] was “inactive” throughout.

For the compound `CC(C)OC(=O)C(C)(C)Oc1ccc(C(=O)c2ccc(Cl)cc2)cc1`, the Potency result in [1], in assay [3], in [4], in [5], in assay [16] and in [6] was “inactive” throughout. The Potency result in [7], in [17], in assay [14], in assay [12], in assay [13] and in assay [15] was “inactive” in each case. For the same compound, in assay [2], the Potency is 61.1 µM (active) and inactive.

The values above are taken from PubChem BioAssay (Tox21).
